Results from PubChem BioAssay AID652104 (National Center for Advancing Translational Sciences (NCATS), 2013).
Out of some 410,000 compounds screened, about 7,200 (1.8%) were called active. Where a call stands in place of a potency, no number is given. Inconclusive results (about 7%) are left out. This is one part of a sample in which actives are shown more often than they occur. Values without a mark were called inactive. The call rests on the fitted dose curve; in most records, active means well fitted activation curve with a large enough effect; inconclusive means small, poorly fitted or top-dose-only effect, or another doubt; inactive means no such curve, though single readings can be large or run the other way.

assay: qHTS of TDP-43 Inhibitors; conditions: TDP-43 expressing yeast growth rescue, BacTiter-Glo, 24 h; series mostly up to 46.1 µM; further: nearly all actives have a fitted effect of over 50% in size
Summary of the method: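 Luminescence from BacTiter-Glo reports growth of TDP-43-expressing yeast after 24 hr at 30 deg C with compound. Cells were raffinose-pregrown to mid-log, then seeded in galactose medium at OD600=0.02.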
Potency means the concentration at half of the fitted maximal effect.

Compound	Potency	growth rescue (activation)
C=Cc1ccc(C(=O)N2CCCC(CCC(=O)N3CCN(c4ccccn4)CC3)C2)cc1 (stereo not drawn)	3.55 µM (active)	
CCn1c(C(=O)Nc2cc(Cl)ccc2C)cc2sc(Cl)cc21	inactive	
CCc1ccc(S(=O)(=O)c2nnn3c2nc(NCc2ccccc2OC)c2cc(Cl)ccc23)cc1	inactive	
CC(C)c1ccc(CC(=O)N2CCC2(C)C(=O)NS(=O)(=O)c2ccc(C(C)(C)C)cc2)cc1 (stereo not drawn)	22.4 µM (active)	
O=C1CC(c2cccc(Br)c2)C2=C(CCCC2=O)N1 (stereo not drawn)	inactive	
COc1cccc(C(=O)NCC(=O)OCc2cc(=O)n3ccsc3n2)c1	inactive	
CCC(=O)N1CCc2cc(Br)cc(S(=O)(=O)CCC(=O)NCc3ccccc3OC)c21	inactive	
COc1cccc(C(O)c2ncc(-c3ccc4ccccc4c3)[nH]2)c1 (stereo not drawn)	inactive	
CC(C)(C)NC(=O)NC(=O)COC(=O)Cc1c(F)cccc1Cl	inactive	
O=C(Nc1cccc2cccnc12)c1cccc2c(Br)cccc12	inactive	
S=c1[nH]nc(Nc2ccccc2)s1	inactive	
CCN(C(=O)CSc1ncnc2c1cnn2-c1ccccc1)C1CCS(=O)(=O)C1 (stereo not drawn)	inactive	
Cc1ccc(Cl)cc1N1CCN(C(=O)c2cn(C)c3ccc(S(=O)(=O)N(C)C4CCCCC4)cc3c2=O)CC1	inactive	
CCN(CC)CCNc1ncnc2c1cnn2-c1cc(Cl)ccc1C	inactive	
CCN(CC)S(=O)(=O)c1ccc2nc(CSc3nnnn3-c3ccc(O)cc3)[nH]c2c1	inactive	
COc1ccc(CC(=O)N2CC(=O)Nc3ccc(Br)cc3C2c2ccc(F)cc2)cc1OC (stereo not drawn)	inactive	
COc1ccccc1CNC(=O)Cn1nc(C)c2nn(-c3ccc(Cl)cc3)c(C)c2c1=O	inactive	
Cc1ccccc1CNC(=O)c1ccc(NC(=O)N2CCCCc3ccccc32)cc1	inactive	
CCc1nccn1S(=O)(=O)c1cc(Br)ccc1Br	inactive	
CCCSc1nc2sc3c(c2c(=O)n1-c1cccc(Br)c1)CC(C)(C)OC3	inactive	
CCC(=O)c1ccc(N2CCN(C(=O)c3cc([N+](=O)[O-])ccc3F)CC2)c(F)c1	12.6 µM (active)	
C=Cc1ccc(Cn2c(C(=O)O)c(CNC3CCCC3)c3ccc(C)cc32)cc1	inactive	
O=C(COc1ccccc1Cl)Nc1ccc2nc(SCC(=O)N3CCCC3)sc2c1	inactive	
O=C(Nc1cccc2cccnc12)c1cccc(Cl)c1	14.1 µM (active)	
O=C(CSc1oc(-c2ccc(F)cc2)nc1S(=O)(=O)c1ccc(Br)cc1)NC1CCCCC1	inactive	

Compound	Potency	growth rescue (activation)
CCOc1ccc(NC(=O)c2c(NC(=O)Cc3ccccc3)sc3c2CCCCC3)cc1	inactive	
Cc1ccc(Nc2c(-c3ccc(C)cc3)nc3cnccn23)cc1	22.4 µM (active)	
Cc1ccc(-n2c3nc(=O)[nH]c(=O)c-3cc3c(Cl)cccc32)cc1	inactive	
CCCNC(=O)CCC(=O)N1Cc2ccccc2Oc2ncccc21		7.07% [at 9.22 µM]
CCN(CCCNC(=O)Cn1ncc2c3ccccc3n(C)c2c1=O)Cc1ccccc1	inactive	
COc1ccccc1NC(=O)c1oc2ccccc2c1NC(=O)COc1ccccc1OC	inactive	
O=C1C=C(c2cccc(Cl)c2)C[C@@H](c2ccc(F)cc2)C1	22.4 µM (active)	
CCc1cc(C(c2ccccc2OC)N2CCOCC2)c(NC(=O)c2ccccc2)s1 (stereo not drawn)	20 µM (active)	
Cc1oc2cc(Br)c(O)c(Br)c2c1C(=O)c1ccccc1	22.4 µM (active)	
CC(=O)Nc1ccc2nc(SCCOc3cc(C)cc(C)c3)sc2c1	inactive	
Cc1ccc(C)c(NC(=O)Cn2ccn(-c3ccc(F)cc3)c(=O)c2=O)c1	inactive	
COc1ccc(C2CC(=O)C=C(NCC3CCCO3)C2)cc1 (stereo not drawn)	inactive	
Cc1ccc(C)c(N2CCN(C(c3ccccc3)c3nnc(-c4ccccc4)o3)CC2)c1 (stereo not drawn)	inactive	
COc1ccc(CCNc2cc(C)nc3c(-c4ccc(Cl)cc4)c(C)nn23)cc1OC	20 µM (active)	
Cc1cccc(C(=O)Nc2ccc(-c3nc4ccccc4s3)c(C)c2)c1	inactive	
Cc1ccc(Nc2nc(-c3ccc(O)cc3O)cs2)nc1	20 µM (active)	
COc1ccc(-c2nc(Cn3c(=O)cc(C)c4c(C)nn(-c5ccccc5)c43)c(C)o2)cc1OC	inactive	
O=S(=O)(NCC1OCCc2ccccc21)c1ccccc1 (stereo not drawn)	10 µM (active)	
O=C(Nc1ccccc1N1CCCC1)c1ccc(F)c(S(=O)(=O)N2CCOCC2)c1	inactive	
Cc1cc(OCc2ccc(C(=O)Nc3ccc(C(=O)O)cc3)o2)ccc1Cl	inactive	
NC(=O)CSc1c[nH]c2ccccc12	inactive	
FC(F)(F)c1cc(Nc2nc3ccccc3c3nncn23)ccc1Cl	inactive	
COc1ccc(CNC(=O)CSc2n[nH]c(-c3ccc(F)cc3)n2)cc1	inactive	
CCN1CCN(c2ncc3c(n2)CC(c2ccccc2O)CC3=O)CC1 (stereo not drawn)	inactive	
COc1ccc(-n2ccn(CC(=O)Nc3ccc(C)c(C)c3)c(=O)c2=O)cc1OC	inactive	

Compound	Potency	growth rescue (activation)
COc1ccc(NC(=O)CN(C)C(=O)c2ccc(NC3CC3)c([N+](=O)[O-])c2)cc1	inactive	
CC1CC(=O)N(CC(=O)Nc2cccc(Cl)c2)c2ccccc2S1(=O)=O (stereo not drawn)	inactive	
O=C(c1ccccc1)c1ccc2nc(N3CCCCC3)c3nncn3c2c1	20 µM (active)	
Cc1nn2c(=O)cc(COC(=O)c3ccccc3NC(=O)COc3ccccc3C)nc2s1	inactive	
CCOC(=O)c1cc2occc2n1CC(=O)N1CCN(C(=O)c2ccco2)CC1	inactive	
COc1ccc(CCNC(=O)c2ccc(-n3c(C)cc4c3CCCC4)cc2)cc1OC	inactive	
CC(C)CC1C(=O)N(Cc2cn(Cc3ccco3)nn2)CCS(=O)(=O)N1Cc1ccc(-c2ccc(Cl)c(Cl)c2)cc1 (stereo not drawn)	inactive	
O=C(Cn1c(-c2cccs2)cc2ccccc21)NCCc1ccc(Cl)cc1	inactive	
O=S(=O)(c1ccc(Br)c2ccccc12)N1CCOCC1	14.1 µM (active)	
COc1cc(/C(=C/c2ccccc2)c2ccccc2)c2c(c1)oc1ccccc12	inactive	
Cc1nc2ccc(C(=O)N3CCSCC3)cc2s1	inactive	
Cc1ccc(N(CC(=O)NCC(C)c2ccccc2)S(=O)(=O)N(C)C)cc1 (stereo not drawn)	inactive	
COC(=O)c1cc(NC(=O)CCS(=O)(=O)c2cc(Br)cc3c2N(C(=O)C2CC2)CC3)cc(C(=O)OC)c1	inactive	
Cc1ccc2nc(CN3CCN(S(=O)(=O)c4ccc(C)c(C)c4)CC3)oc2c1	inactive	
CC(NC(=O)c1cc2c(=O)n3ccccc3nc2n(C(C)C)c1=N)c1ccccc1 (stereo not drawn)	inactive	
CC1CCN(C(=O)CN(c2ccc(Oc3ccccc3)cc2)S(C)(=O)=O)CC1	12.6 µM (active)	
Cc1cc(=O)c2cc(C(=O)Nc3cccc(C)c3C)ccc2[nH]1		0% [at 9.22 µM]
CC1=C(c2ccc(C)cc2)S(=O)(=O)NC1=NCCCN1CCN(c2cc(C)ccc2C)CC1	inactive	
CS(=O)(=O)N(CC(=O)Nc1ccc(F)cc1)C1CCCCC1	inactive	
CCOc1ccc(CCNC(=O)Cn2nc(CC)n3c(cc4sc(CC)cc43)c2=O)cc1OCC	inactive	
O=C(OCC(=O)N1CCOCC1)c1ccc(N2CCOCC2)c([N+](=O)[O-])c1		7.7% [at 9.22 µM]
CN(c1ccccc1)S(=O)(=O)c1cc(C(=O)OCC(=O)N2CCN(C(=O)c3ccco3)CC2)ccc1Cl	inactive	
COc1ccc(-c2nc3ccccc3o2)cc1NC(=O)c1cc([N+](=O)[O-])ccc1N1CCOCC1	inactive	
Cc1ccc(NC(=O)COc2ccc(-n3ccnc3)cc2)cc1Cl	inactive	
O=C(NC1(C(F)(F)F)NC(=O)N(Cc2cccnc2)C1=O)c1ccccc1Cl (stereo not drawn)	inactive	

Compound	Potency	growth rescue (activation)
O=C(/C=C/Nc1ccc(S(=O)(=O)Nc2cnc3ccccc3n2)cc1)c1cccnc1	inactive	
CCCOc1ccc(F)cc1-c1cc(C(=O)Nc2ccc(F)c(Cl)c2)[nH]n1	8.91 µM (active)	
CCOC(=O)c1c(NC(=O)COc2cc(C)ccc2C(C)C)sc(C)c1C	inactive	
Clc1cccc(-c2nc(NCC3CCCO3)c3ccccc3n2)c1 (stereo not drawn)	12.6 µM (active)	
Cn1nc(-c2ccc(Cl)cc2)c2cc(C(=O)NCc3ccco3)sc21	inactive	
CCC(C)N(C(=O)CSc1ncnc2c1cnn2-c1ccccc1)C1CCS(=O)(=O)C1 (stereo not drawn)	inactive	
COc1ccc(CNC(=O)c2cc3c(-c4ccccc4F)nn(C)c3s2)c(OC)c1	inactive	
Cc1cc(Br)cn2c(Cc3ccccc3C(F)(F)F)c(C3CCCCC3)nc12	inactive	
Cc1cccc(N2CCN(C(=O)c3ccc(Nc4nc5ccccc5n5nnnc45)cc3)CC2)c1C	inactive	
CCOC(=O)CNc1nc(Cl)nc(Nc2ccccc2)n1	inactive	
COc1cc2c(cc1OC)C(c1cccc([N+](=O)[O-])c1)=NCC2	inactive	
Cc1c(Cl)cccc1NC(=O)C(=O)NCCc1csc2nc(-c3ccccc3F)nn12	inactive	
Cc1ccc(NC(=O)Cc2ccc(NC(=O)N3CCCCc4ccccc43)cc2)cc1	inactive	
OC(c1ccccc1)c1nc(-c2cnc3ccccc3c2)cs1 (stereo not drawn)	inactive	
COC(=O)c1cc2occc2n1Cc1nc(-c2ccc(C)cc2)oc1C	inactive	
CC(C)c1ccc(NC(=O)c2ccc(Cn3nc(N4CCN(c5ccccc5)CC4)ccc3=O)o2)cc1	inactive	
COc1ccc(/C=C/c2nc(C#N)c(NCc3ccc(F)cc3)o2)cc1OC	inactive	
CS(=O)(=O)N(CC(=O)Nc1ccc(Cl)c(Cl)c1)C1CCCCC1	15.8 µM (active)	
CCOC(=O)c1cnc(SCC(=O)Nc2ccccc2C(=O)OC)nc1N	22.4 µM (active)	
Cc1cc(C(=O)CCl)c(C)n1CC1COc2ccccc2O1 (stereo not drawn)	20 µM (active)	
OC(COCC1COc2ccccc2O1)CN1CCN(c2ccc(F)cc2)CC1 (stereo not drawn)	inactive	
CC(Cc1cccs1)NC(=O)c1cccc(Cl)c1 (stereo not drawn)		-15.2% [at 0.397 µM]
C=CCn1c(-c2ccccc2OCC)n[nH]c1=S	inactive	
